According to PubChem BioAssay (Tox21):
Inconclusive results are not listed. Activity calls are given as the source filed them. Unless noted, the call rests on the fitted dose curve; in most records, active means well fitted curve in the direction sought with a large enough effect in the repeat runs; inconclusive means weak or mixed curves; inactive means no such curve, though single readings can be large; an effect the other way counts as inactive or inconclusive.

Tests used:
[1] = qHTS assay to identify small molecule agonists of the RXR signaling pathway - cell viability counter screen (AID 1159529); further: series mostly up to about 77 µM; nearly all actives have a fitted effect of over 50% in size
Procedure, shortened: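 Cell viability is measured by CellTiter-Glo luminescence, 30 min at room temperature, in wells already read for beta-lactamase. Engineered HEK 293T cells (RXR-alpha-UAS-bla) are dosed 16 hr at 37 C. Tetraoctyl ammonium bromide serves as positive control.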

[2] = qHTS assay to identify small molecule antagonists of the retinoid acid receptor (RAR) signaling pathway - cell viability counter screen (AID 1159551); further: nearly all actives have a fitted effect of over 35% in size
Procedure, shortened: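 Viability of C3RL4 cells is quantified from ATP by luminescence after 6 h treatment at 37 C with compounds and 1 uM retinol.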

[3] = qHTS assay to identify small molecule antagonists of the retinoic acid receptor (RAR) signaling pathway (AID 1159552; further: nearly all actives have a fitted effect of over 50% in size; further: potency means the concentration at half of the fitted maximal effect)
Procedure, shortened: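 Quantitative HTS in C3RL4 RARE-luciferase reporter cells. Compounds were added with 1 uM (final) retinol; luminescence was read after 6 hr.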

[4] = qHTS assay to identify small molecule agonists of the retinoic acid receptor (RAR) signaling pathway (AID 1159553); further: potency means the concentration at half of the fitted maximal effect
Procedure, shortened: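 Compounds dissolved in DMSO were pinned onto C3RL4 cells seeded the previous day, and plates were held 6 hr at 37 C. RARE-driven luciferase output was then read by luminescence.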

[5] = qHTS assay to identify small molecule antagonists of the estrogen related receptor (ERR) signaling pathway from Tox21 library - cell viability counter screen (AID 1224834); further: nearly all actives have a fitted effect of over 30% in size; further: potency means the concentration at half of the fitted maximal effect
Procedure, shortened: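 In this quantitative HTS format, ERR cells receive compounds in DMSO and are incubated for 17.5 h at 37 C. Live-cell protease activity is then detected with CellTiter-Fluor.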

[6] = biological target: Luciferin 4-monooxygenase (Photinus pyralis) (UniProt P08659); test: qHTS assay to identify small molecule inhibitors of firefly luciferase (AID 1224835); further: nearly all actives have a fitted effect of over 25% in size; further: potency means the concentration at half of the fitted maximal effect
Procedure, shortened: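 Quantitative HTS format; KM concentrations of both substrates. Purified P. pyralis FLuc activity quantified from luminescence images.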

[7] = qHTS assay to identify small molecule agonists of the constitutive androstane receptor (CAR) signaling pathway - cell viability counter screen (AID 1224836); further: nearly all actives have a fitted effect of over 45% in size; further: potency means the concentration at half of the fitted maximal effect
Procedure, shortened: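 Counter screen multiplexed with the CAR reporter readout: HepG2 cells co-transfected with hCAR and the CYP2B6-2.2kb construct receive a 15-concentration compound series and 0.75 uM PK11195 (final), then CellTiter-Fluor fluorescence is read after 23 h.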

[8] = qHTS assay to identify small molecule antagonists of the constitutive androstane receptor (CAR) signaling pathway - cell viability counter screen (AID 1224837); further: nearly all actives have a fitted effect of over 45% in size; further: potency means the concentration at half of the fitted maximal effect
Procedure, shortened: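 In quantitative HTS format, compounds at 15 concentrations were applied to HepG2 cells double-transfected with hCAR and CYP2B6-2.2kb under 50 nM CITCO stimulation; live-cell protease activity was read after 23 hr via CellTiter-Fluor.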

[9] = biological target: Nuclear receptor subfamily 1 group I member 3 (Homo sapiens) (UniProt Q14994); test: qHTS assay to identify small molecule antagonists of the constitutive androstane receptor (CAR) signaling pathway (AID 1224838); further: nearly all actives have a fitted effect of over 40% in size
Procedure, shortened: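 CITCO-stimulated (50 nM final) HepG2 cells stably transfected with hCAR and CYP2B6-2.2kb luciferase were exposed to compounds at 15 concentrations for 24 h at 37 C/5% CO2. A luciferase reagent was added and luminescence recorded after 30 min.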

[10] = biological target: Nuclear receptor subfamily 1 group I member 3 (Homo sapiens) (UniProt Q14994); test: qHTS assay to identify small molecule agonists of the constitutive androstane receptor (CAR) signaling pathway (AID 1224839); further: nearly all actives have a fitted effect of over 15% in size; further: potency means the concentration at half of the fitted maximal effect
Procedure, shortened: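 A 15-concentration quantitative screen uses HepG2 cells co-transfected stably with human CAR and CYP2B6-2.2kb reporter. Treatment lasts 24 h with 0.75 uM PK11195 final present; ONE-Glo luminescence is the signal.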

[11] = qHTS assay to identify small molecule antagonists of the estrogen related receptor signaling pathway with the pleiotropic PPARgamma coactivator (PGC) from Tox21 10K library - cell viability counter screen (AID 1224840; active means well fitted cell-killing curve with a large enough effect in the repeat runs, not every such curve was filed as active; further: nearly all actives have a fitted effect of over 40% in size)
Procedure, shortened: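 Viability counter screen, PGC/ERR cells: 17.5 h compound exposure at 37 C, CellTiter-Fluor fluorescence endpoint.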

[12] = qHTS assay to identify small molecule antagonists of the estrogen related receptor signaling pathway with the pleiotropic PPARgamma coactivator (PGC) from Tox21 10K library (AID 1224841; call rule not given here; further: actives are mostly falling curves and most rising ones were filed inactive; nearly all actives have a fitted effect of over 50% in size; further: potency means the concentration at half of the fitted maximal effect)
Procedure, shortened: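 In the PGC/ERR line, DMSO solutions of test chemicals are pin-delivered to 2,000 cells/well six hours after dispensing. Following eighteen hours' incubation, One-Glo reagent is added and luminescence recorded.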

[13] = qHTS assay to identify small molecule agonists of the estrogen related receptor signaling pathway with the pleiotropic PPARgamma coactivator (PGC) from Tox21 10K library (AID 1224842); further: nearly all actives have a fitted effect of over 15% in size; further: potency means the concentration at half of the fitted maximal effect
Procedure, shortened: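 PGC/ERR reporter cells (NTP line) were seeded 2,000 per well, rested 6 h at 37 C/5% CO2, then pin-dosed with compounds in DMSO for 18 h at 37 C; luciferase read by One-Glo luminescence after 30 min at room temperature.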

[14] = biological target: Retinoic acid receptor RXR-alpha (Homo sapiens) (UniProt P19793); test: qHTS assay to identify small molecule agonists of the RXR signaling pathway (AID 1159527; calls by dose curve; further: nearly all actives have a fitted effect of over 35% in size; further: potency means the concentration at half of the fitted maximal effect)
Procedure, shortened: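 qHTS of the Tox21 10K library in GeneBLAzer RXR-alpha HEK 293T cells carrying a beta-lactamase reporter […]; 16 hr treatment, 9-cis retinoic acid as agonist control, FRET read-out.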

[15] = qHTS assay to identify small molecule antagonists of the estrogen related receptor (ERR) signaling pathway - cell viability counter screen (AID 1224818); further: series mostly up to about 46 µM
Procedure, shortened: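 Cytotoxicity check run alongside the ERR antagonist screen: cells exposed to test compounds 17.5 h at 37 C, viability taken as CellTiter-Fluor fluorescence intensity.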

[16] = qHTS assay to identify small molecule antagonists of the estrogen related receptor (ERR) signaling pathway (AID 1224819;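 further: luminescence from an ERR-driven luciferase reporter measured with One-Glo reagent; series mostly up to about 46 µM; nearly all actives have a fitted effect of over 50% in size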)
Procedure, shortened: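 ERR reporter cells were plated at 2,000 cells/well and left 6 h at 37 C/5% CO2 before pin-tool transfer of compounds in DMSO. After 18 h at 37 C, One-Glo was added and luminescence was read 30 min later at room temperature.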

[17] = qHTS assay to identify small molecule agonists of the estrogen related receptor (ERR) signaling pathway (AID 1224820)
Procedure, shortened: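 Luminescence readout (One-Glo, 30 min RT) from NTP-supplied ERR cell line exposed to compounds for 18 h at 37 C. Cells seeded 2,000 per well and pre-incubated 6 h before pin-tool compound transfer.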

[18] = qHTS assay to identify small molecule antagonists of the estrogen related receptor signaling pathway with the pleiotropic PPARgamma coactivator (PGC) cell viability counter screen (AID 1224822; further: series mostly up to about 46 µM)
Procedure, shortened: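 Viable cell signal (CellTiter-Fluor, 30 min, 37 C/5% CO2) was measured in PGC/ERR cells after a 17.5 h compound incubation.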

Measured: Potency

Luciferin 4-monooxygenase (Photinus pyralis), sequence (P08659 whole entry, looked up): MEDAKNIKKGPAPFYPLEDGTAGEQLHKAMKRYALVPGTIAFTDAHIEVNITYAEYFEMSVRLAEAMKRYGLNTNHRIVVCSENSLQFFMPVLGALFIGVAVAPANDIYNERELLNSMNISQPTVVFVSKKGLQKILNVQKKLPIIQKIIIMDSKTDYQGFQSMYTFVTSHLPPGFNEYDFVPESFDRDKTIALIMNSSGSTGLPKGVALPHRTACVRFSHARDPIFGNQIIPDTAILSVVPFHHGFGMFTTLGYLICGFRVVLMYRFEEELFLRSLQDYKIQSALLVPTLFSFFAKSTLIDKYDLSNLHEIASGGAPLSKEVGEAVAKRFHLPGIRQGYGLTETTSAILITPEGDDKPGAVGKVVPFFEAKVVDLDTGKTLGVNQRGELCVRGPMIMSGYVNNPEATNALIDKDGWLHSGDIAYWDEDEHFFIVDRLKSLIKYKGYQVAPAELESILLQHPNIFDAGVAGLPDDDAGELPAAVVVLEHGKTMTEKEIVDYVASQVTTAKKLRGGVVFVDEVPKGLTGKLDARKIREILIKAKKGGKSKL
Nuclear receptor subfamily 1 group I member 3 (Homo sapiens), sequence (Q14994 whole entry, looked up): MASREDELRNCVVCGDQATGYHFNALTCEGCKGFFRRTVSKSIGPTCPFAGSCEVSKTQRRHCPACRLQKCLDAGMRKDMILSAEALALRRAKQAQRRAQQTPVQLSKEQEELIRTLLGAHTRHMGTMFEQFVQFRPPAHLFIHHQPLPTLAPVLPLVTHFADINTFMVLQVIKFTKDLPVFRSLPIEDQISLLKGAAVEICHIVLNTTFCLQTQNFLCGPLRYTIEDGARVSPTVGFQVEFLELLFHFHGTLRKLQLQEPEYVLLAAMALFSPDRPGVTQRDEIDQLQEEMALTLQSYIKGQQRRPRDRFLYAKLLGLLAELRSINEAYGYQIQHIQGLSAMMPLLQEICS
Retinoic acid receptor RXR-alpha (Homo sapiens), sequence (P19793 whole entry, looked up): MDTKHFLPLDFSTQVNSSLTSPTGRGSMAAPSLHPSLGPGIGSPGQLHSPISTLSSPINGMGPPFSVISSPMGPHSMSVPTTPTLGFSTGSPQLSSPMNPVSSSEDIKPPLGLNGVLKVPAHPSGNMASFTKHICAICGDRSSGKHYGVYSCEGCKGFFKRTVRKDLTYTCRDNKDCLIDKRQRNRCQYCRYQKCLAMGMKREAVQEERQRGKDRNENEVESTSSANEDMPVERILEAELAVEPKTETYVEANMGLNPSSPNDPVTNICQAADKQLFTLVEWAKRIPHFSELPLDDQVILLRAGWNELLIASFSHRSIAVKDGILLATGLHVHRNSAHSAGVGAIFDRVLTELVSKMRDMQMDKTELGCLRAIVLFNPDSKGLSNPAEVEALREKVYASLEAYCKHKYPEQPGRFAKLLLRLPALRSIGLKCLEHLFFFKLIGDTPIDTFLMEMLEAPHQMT

CCN[C@H]1CN(CCCOC)S(=O)(=O)c2sc(S(N)(=O)=O)cc21
not listed: [12] | [13] | [14] | [15] | [16] | [17] | [18]
inactive: all other assays above

Cc1cn([C@@H]2O[C@H](CO)[C@@H](O)[C@@H]2F)c(=O)[nH]c1=O
inactive: [1] | [2] | [3] | [4] | [5] | [6] | [7] | [8] | [10] | [11]

CCOC(=O)C1CC(=O)C(=C(O)C2CC2)C(=O)C1 (stereo unspecified)
not listed: [14] | [15] | [16] | [17] | [18]
inactive: all other assays above

O=C1CCCc2ccccc21
not listed: [11] | [14] | [15] | [16] | [17] | [18]
inactive: all other assays above

CN1CCN(C2=Nc3cc(F)ccc3Cc3ccccc32)CC1
not listed: [1] | [11] | [15] | [16] | [17] | [18]
inactive: all other assays above

O=C(O)c1cccc(Cl)c1Cl
inactive: [1] | [2] | [3] | [4] | [5] | [6] | [7] | [8] | [9] | [10]

O=CCCc1ccccc1
active: [14] 19.5 µM
inactive: [1] | [2] | [4] | [5] | [6] | [7] | [11]

CCOc1ccc2nc(N)sc2c1
active: [4] 3.83 µM | [6] 19.9 µM | [10] 21.5 µM | [13] 27.1 µM
not listed: [14] | [15] | [16] | [17] | [18]
inactive: all other assays above

O=C1CCCCC1C1CCCCC1 (stereo unspecified)
inactive: [1] | [2] | [3] | [4] | [5] | [6] | [7] | [8]

CN1CCC[C@@H]1Cc1c[nH]c2ccc(CCS(=O)(=O)c3ccccc3)cc12
not listed: [1] | [3] | [4] | [12] | [13]
inactive: all other assays above

Cc1cc2c(s1)Nc1ccccc1N=C2N1CCN(C)CC1
active: [5] 5.96 µM | [7] 8.41 µM | [8] 3.35 µM
not listed: [1] | [15] | [16] | [17] | [18]
inactive: all other assays above

Nc1ccc2ccccc2c1S(=O)(=O)O
active: [4] 24.8 µM | [6] 32.4 µM | [10] 22.1 µM
inactive: [1] | [2] | [3] | [5] | [7] | [8] | [9] | [11]

O=c1[nH]cnc2c1ncn2[C@@H]1O[C@H](CO)[C@@H](O)[C@H]1O
inactive: [14] | [1] | [5] | [6] | [7] | [8] | [9] | [12] | [13]

CC1(O)CSC(C)(O)CS1 (stereo unspecified)
inactive: [1] | [2] | [3] | [4] | [5] | [6] | [7] | [9] | [10]

NNS(=O)(=O)c1ccc(Oc2ccc(S(=O)(=O)NN)cc2)cc1
not listed: [9] | [10] | [14] | [15] | [16] | [17] | [18]
inactive: all other assays above

N#Cc1ccc(C(c2ccc(C#N)cc2)n2cncn2)cc1
inactive: [1] | [2] | [3] | [4] | [5] | [6] | [7] | [8] | [11]

CCOc1ccccc1N
active: [12] 15.2 µM
inactive: [1] | [2] | [3] | [4] | [6] | [9] | [11] | [13]

NCCC(O)(P(=O)(O)O)P(=O)(O)O
not listed: [6] | [10] | [14] | [15] | [16] | [17] | [18]
inactive: all other assays above

CC(C)c1ccccc1
inactive: [1] | [2] | [3] | [5] | [6] | [7] | [8] | [9] | [10] | [11]

C=CC1CO1 (stereo unspecified)
inactive: [1] | [2] | [3] | [4] | [5] | [6] | [7] | [8] | [11]

CC(C)=CCCC(C)CCOC=O (stereo unspecified)
inactive: [1] | [2] | [3] | [5] | [6] | [7] | [8] | [10] | [11]

CCOC(=O)CS
active: [3] 28.1 µM | [12] 14.1 µM
inactive: [1] | [2] | [4] | [5] | [6] | [7] | [8] | [10] | [13]
